Experimental data: the supplement of paper PMC10849652
The full data set covers some 7,900 targets. This sample favours those with a hit. About 0.6% of all pairs of compound and target were hits.

Compound: c1cn2cc(-c3ccc4cn[nH]c4c3)nc(Nc3ccc(N4CCOCC4)cc3)c2n1 [entospletinib]
Assay: log2 fold change, soluble protein after heating vs DMSO (PISA); higher = thermal stabilisation; K562 cells, 10 uM, 30 min; active = over 0.2 and 3.5 SD of the protein, either way, in both replicates (recomputed)
Procedure, shortened: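 Thermal stability values are relative to control samples and come from duplicates. They are expressed as log2 fold changes. For measurement, K562 cells (2×10^6 cells/mL) received 10 μM compound for 30 min, and aliquots were heated for 3 min over 48°C-58°C, pooled, and extracted at 4°C in PBS with 0.5% NP-40. Soluble protein, the supernatant after 21,000xg for 90 min, was quantified by TMTpro 16plex LC-MS/MS with equalised channel sums.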

Chain of UniProt P62070 (P62070 whole entry, looked up): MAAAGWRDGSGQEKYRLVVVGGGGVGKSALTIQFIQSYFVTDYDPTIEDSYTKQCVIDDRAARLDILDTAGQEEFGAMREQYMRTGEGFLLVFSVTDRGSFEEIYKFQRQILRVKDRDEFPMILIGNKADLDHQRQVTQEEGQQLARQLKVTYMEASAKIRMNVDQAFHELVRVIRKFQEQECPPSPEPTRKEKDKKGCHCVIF
Chain of UniProt Q9BQY4 (Q9BQY4 whole entry, looked up): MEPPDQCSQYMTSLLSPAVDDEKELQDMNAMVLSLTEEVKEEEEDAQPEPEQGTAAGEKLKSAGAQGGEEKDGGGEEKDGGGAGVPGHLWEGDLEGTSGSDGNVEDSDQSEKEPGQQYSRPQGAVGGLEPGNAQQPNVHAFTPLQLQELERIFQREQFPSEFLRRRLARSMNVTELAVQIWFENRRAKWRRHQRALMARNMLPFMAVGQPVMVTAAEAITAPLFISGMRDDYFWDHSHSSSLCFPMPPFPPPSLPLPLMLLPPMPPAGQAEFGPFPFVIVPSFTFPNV
Chain of UniProt Q96EE3 (Q96EE3 whole entry, looked up): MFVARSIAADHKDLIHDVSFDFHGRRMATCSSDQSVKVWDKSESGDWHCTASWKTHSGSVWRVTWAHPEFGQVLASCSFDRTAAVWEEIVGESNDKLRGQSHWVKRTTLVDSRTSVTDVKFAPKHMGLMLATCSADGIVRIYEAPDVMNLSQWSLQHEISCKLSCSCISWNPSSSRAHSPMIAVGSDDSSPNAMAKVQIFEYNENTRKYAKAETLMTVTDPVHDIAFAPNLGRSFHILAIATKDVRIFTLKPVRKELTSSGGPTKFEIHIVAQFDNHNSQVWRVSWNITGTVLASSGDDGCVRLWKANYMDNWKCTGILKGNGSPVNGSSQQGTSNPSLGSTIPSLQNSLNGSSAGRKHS
Chain of UniProt Q8IZV5 (Q8IZV5 whole entry, looked up): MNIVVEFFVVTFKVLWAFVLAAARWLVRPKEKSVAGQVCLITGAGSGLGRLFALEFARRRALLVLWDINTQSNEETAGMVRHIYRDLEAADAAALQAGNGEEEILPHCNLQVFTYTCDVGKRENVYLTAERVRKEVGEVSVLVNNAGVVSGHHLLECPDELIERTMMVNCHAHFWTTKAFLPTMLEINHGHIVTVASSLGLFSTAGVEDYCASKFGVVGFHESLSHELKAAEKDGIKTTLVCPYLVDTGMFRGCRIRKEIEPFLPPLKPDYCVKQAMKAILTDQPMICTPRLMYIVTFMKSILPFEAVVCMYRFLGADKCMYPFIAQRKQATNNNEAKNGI
Chain of UniProt P06400 (P06400 whole entry, looked up): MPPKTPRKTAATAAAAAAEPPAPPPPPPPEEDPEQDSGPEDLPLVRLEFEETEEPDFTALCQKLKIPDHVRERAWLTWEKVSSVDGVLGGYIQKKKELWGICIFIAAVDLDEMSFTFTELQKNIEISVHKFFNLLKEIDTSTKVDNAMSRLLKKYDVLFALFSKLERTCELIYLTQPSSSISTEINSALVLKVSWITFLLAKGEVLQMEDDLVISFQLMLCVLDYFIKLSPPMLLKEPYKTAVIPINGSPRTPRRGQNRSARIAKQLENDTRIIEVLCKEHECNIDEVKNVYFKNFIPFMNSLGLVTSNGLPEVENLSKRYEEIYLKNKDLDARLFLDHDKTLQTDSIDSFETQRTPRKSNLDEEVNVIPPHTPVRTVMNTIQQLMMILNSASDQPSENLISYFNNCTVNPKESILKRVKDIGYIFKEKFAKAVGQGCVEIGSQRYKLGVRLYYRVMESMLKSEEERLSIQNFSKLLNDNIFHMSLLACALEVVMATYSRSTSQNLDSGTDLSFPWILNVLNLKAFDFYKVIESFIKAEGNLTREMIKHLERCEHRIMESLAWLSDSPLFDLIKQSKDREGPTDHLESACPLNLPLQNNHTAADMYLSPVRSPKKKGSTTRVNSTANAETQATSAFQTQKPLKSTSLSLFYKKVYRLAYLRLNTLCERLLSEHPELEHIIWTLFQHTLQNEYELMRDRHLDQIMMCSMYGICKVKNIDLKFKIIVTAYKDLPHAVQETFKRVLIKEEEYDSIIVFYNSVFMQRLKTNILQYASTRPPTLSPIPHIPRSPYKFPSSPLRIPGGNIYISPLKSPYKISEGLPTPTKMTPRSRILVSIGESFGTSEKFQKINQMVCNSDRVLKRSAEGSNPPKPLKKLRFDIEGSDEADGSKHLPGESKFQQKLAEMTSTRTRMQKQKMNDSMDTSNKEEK
Chain of UniProt Q92696 (Q92696 whole entry, looked up): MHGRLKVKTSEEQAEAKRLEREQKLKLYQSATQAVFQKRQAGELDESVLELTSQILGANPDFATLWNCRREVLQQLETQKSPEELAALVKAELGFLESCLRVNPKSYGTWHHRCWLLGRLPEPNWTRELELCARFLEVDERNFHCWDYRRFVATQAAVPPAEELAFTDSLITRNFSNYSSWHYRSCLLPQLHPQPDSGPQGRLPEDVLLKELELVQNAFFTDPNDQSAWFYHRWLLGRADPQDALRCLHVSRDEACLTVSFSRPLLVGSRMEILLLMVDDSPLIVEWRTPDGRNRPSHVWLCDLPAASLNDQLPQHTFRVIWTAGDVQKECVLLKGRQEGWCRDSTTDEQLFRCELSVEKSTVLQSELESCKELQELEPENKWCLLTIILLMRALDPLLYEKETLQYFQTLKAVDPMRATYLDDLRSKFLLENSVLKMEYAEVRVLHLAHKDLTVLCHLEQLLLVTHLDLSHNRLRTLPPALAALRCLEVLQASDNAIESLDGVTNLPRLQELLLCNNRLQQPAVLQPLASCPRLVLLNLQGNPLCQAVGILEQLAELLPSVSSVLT
Chain of UniProt Q15050 (Q15050 whole entry, looked up): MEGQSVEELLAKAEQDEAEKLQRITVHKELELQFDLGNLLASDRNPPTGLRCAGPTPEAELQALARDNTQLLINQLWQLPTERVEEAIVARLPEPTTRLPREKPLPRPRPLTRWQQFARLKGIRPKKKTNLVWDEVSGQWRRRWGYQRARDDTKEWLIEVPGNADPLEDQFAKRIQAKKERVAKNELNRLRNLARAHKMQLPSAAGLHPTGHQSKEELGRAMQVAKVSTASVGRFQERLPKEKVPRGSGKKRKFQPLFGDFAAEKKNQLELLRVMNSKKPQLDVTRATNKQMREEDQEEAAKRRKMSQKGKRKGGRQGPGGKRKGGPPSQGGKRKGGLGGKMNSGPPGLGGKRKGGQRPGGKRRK
Chain of UniProt Q7Z6E9 (Q7Z6E9 whole entry, looked up): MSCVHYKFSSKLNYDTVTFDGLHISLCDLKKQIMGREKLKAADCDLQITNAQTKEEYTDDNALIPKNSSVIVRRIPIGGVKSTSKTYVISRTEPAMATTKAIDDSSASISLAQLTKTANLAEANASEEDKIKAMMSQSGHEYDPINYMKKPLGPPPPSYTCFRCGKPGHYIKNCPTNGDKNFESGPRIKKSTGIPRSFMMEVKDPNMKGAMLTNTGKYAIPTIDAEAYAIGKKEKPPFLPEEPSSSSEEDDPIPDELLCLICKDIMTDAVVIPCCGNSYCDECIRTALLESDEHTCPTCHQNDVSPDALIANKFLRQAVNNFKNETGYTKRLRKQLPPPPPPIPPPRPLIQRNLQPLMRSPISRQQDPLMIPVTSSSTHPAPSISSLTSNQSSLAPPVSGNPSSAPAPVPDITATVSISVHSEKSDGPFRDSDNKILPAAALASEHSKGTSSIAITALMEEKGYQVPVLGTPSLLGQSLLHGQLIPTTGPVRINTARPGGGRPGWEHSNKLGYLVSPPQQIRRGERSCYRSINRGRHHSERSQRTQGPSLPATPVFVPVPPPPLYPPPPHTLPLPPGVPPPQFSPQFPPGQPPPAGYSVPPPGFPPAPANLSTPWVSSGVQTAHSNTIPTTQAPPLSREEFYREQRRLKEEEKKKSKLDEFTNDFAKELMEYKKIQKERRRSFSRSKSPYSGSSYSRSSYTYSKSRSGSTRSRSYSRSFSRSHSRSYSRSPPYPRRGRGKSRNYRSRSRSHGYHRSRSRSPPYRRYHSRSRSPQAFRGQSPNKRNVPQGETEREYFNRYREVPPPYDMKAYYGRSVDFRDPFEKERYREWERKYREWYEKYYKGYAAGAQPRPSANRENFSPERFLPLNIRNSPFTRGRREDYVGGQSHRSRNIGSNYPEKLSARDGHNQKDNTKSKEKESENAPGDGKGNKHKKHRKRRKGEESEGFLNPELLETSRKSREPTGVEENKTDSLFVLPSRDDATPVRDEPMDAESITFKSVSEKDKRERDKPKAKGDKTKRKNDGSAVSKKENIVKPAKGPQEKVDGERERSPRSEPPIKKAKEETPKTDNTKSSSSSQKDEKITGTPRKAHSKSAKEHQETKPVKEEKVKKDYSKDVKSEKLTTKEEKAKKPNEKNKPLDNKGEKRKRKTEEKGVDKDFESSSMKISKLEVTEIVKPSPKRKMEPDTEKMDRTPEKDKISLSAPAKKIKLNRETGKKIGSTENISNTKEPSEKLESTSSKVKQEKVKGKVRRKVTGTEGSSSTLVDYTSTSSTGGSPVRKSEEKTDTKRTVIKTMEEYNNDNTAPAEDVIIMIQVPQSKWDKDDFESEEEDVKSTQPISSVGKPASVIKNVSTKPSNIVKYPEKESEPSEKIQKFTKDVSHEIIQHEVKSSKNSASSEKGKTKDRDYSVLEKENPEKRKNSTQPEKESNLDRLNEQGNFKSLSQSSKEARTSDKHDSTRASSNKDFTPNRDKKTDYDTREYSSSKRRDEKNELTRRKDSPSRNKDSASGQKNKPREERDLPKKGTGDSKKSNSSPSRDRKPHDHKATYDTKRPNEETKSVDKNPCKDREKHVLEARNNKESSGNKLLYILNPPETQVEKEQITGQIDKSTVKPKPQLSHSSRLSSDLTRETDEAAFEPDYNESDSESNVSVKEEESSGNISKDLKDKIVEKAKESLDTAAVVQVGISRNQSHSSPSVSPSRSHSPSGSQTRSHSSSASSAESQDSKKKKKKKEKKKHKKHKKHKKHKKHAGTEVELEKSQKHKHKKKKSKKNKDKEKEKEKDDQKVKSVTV

log2 fold change, inactive:
RBBP6 (UniProt Q7Z6E9) 0.077
RSRC1 (UniProt Q96IZ7) 0.076
RFC3 (UniProt P40938) -0.037
RHOXF2 (UniProt Q9BQY4) 0.062
RPS18 (UniProt P62269) 0.094
RB1CC1 (UniProt Q8TDY2) -0.041
RB1 (UniProt P06400) 0.037
RPS6KA1 isoform 2 (UniProt Q15418) 0.026
RAD51 (UniProt Q06609) -0.127
RRS1 (UniProt Q15050) 0.066
RABGGTA (UniProt Q92696) -0.013
SEH1L isoform 1 (UniProt Q96EE3) 0.007
RRAS2 isoform 4 (UniProt P62070) -0.012
RDH10 (UniProt Q8IZV5) 0.03
